Data on 1 sequence can be found in article PMC7862700, “An all-to-all approach to the identification of sequence-specific readers for epigenetic DNA modifications on cytosine”.

Common to all, as to experiment: DAPPL (digital affinity profiling via proximity ligation, sequencing); 10 mM Tris-HCl pH 7.5, 50 mM NaCl, 1 mM DTT, 4% glycerol, room temperature, 30 min; GST-TFs on glutathione beads, 16-mer random dsDNA library, 0.1% formaldehyde crosslink after washing; high values mean tight binding
One experiment addresses T1, FEV (Homo sapiens, UniProt Q99581 1-238).
T1 sequence: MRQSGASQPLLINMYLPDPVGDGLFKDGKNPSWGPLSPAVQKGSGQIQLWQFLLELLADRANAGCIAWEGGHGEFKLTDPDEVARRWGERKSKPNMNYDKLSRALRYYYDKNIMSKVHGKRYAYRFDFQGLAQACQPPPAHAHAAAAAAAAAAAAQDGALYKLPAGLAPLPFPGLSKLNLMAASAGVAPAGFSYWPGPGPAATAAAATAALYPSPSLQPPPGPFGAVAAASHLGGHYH
Particulars: protein: recombinant; tags: N-terminal GST; dsDNA, one strand shown. Summed up: (§1)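 Pools were built from human transcription factors expressed in yeast as GST fusions, captured on glutathione beads and DNA-barcoded, along with a tag-only sample. Incubation with 200 nmole of a 16-mer random double-stranded DNA library lasted 30 min at room temperature in Tris/NaCl/DTT/glycerol buffer, and was followed by washing, 0.1% formaldehyde crosslinking, proximity ligation, PCR amplification and Illumina NextSeq500 sequencing. Binding signal is the quotient of each hexamer's read frequency for a factor and its frequency for the tag-only sample.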

The target of the next experiment is ETV5 (Homo sapiens, UniProt P41161 1-510). Particulars: protein: recombinant; tags: N-terminal GST; dsDNA, one strand shown. In outline:
as §1

The next experiment concerns the target HSF1 (Homo sapiens, UniProt Q00613 1-529). Particulars: protein: recombinant; tags: N-terminal GST; chain copies: 3; dsDNA, one strand shown. Summed up: as §1
A further experiment has as its target T2, SPIC (Homo sapiens, UniProt Q8N5J4 1-248).
T2 sequence: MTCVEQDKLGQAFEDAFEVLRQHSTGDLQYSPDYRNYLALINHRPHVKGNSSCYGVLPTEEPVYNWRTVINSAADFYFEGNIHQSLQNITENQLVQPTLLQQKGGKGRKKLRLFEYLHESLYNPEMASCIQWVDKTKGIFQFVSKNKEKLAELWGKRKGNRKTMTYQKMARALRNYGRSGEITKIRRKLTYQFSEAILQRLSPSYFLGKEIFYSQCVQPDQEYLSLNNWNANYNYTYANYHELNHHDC
The following applies: protein: recombinant; tags: N-terminal GST; dsDNA, one strand shown. In outline: as §1

In the next experiment the target is ELF4 (Homo sapiens, UniProt Q99607 1-663). The following applies: protein: recombinant; tags: N-terminal GST; dsDNA, one strand shown. In outline:
as §1

In another experiment the target is T3, ELK4 (Homo sapiens, UniProt P28324-2 1-405).
T3 sequence: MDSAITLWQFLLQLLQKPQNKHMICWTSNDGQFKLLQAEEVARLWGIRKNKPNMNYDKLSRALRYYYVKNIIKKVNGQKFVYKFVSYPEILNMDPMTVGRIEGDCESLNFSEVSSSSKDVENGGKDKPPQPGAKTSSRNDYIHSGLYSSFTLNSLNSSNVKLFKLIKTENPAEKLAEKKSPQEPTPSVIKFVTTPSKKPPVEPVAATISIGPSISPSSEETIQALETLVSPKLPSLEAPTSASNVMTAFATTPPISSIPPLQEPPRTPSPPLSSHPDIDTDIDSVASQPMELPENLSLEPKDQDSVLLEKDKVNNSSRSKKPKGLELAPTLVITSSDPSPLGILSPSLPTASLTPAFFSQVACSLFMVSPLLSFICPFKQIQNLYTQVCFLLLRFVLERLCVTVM
Particulars: protein: recombinant; tags: N-terminal GST; dsDNA, one strand shown. Summed up: as §1

Another experiment concerns the target T4, ETV2 (Homo sapiens, UniProt O00321 1-342).
T4 sequence: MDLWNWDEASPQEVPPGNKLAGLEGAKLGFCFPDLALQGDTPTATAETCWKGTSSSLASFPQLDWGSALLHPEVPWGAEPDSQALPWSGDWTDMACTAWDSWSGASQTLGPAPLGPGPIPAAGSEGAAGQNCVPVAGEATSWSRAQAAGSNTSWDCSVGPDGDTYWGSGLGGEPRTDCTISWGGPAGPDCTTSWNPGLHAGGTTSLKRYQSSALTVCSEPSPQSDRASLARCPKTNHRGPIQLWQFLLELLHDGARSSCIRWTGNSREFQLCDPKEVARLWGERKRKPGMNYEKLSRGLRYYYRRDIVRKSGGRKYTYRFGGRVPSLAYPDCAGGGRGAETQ
Particulars: protein: recombinant; tags: N-terminal GST; dsDNA, one strand shown. In outline:
as §1

Another experiment has as its target T5, ELF3 (Homo sapiens, UniProt P78545 1-371).
T5 sequence: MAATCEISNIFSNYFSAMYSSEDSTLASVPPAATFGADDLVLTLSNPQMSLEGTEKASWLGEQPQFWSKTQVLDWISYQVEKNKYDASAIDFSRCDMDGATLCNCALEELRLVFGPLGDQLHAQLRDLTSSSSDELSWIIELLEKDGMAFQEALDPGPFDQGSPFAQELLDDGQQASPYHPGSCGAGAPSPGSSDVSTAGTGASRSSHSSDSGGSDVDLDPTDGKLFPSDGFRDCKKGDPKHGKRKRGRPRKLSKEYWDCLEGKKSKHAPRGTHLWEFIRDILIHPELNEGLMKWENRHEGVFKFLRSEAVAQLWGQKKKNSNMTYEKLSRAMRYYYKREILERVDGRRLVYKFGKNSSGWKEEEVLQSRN
The following applies: protein: recombinant; tags: N-terminal GST; dsDNA, one strand shown. Summed up:
as §1

The next experiment addresses CRX (Homo sapiens, UniProt O43186 1-299). The following applies: protein: recombinant; tags: N-terminal GST; dsDNA, one strand shown. In outline:
as §1

Another experiment concerns the target ETV1 (Homo sapiens, UniProt P50549 1-477). Particulars: protein: recombinant; tags: N-terminal GST; dsDNA, one strand shown. Summed up: as §1
The next experiment concerns the target T6, ERF (Homo sapiens, UniProt P50548 1-548).
T6 sequence: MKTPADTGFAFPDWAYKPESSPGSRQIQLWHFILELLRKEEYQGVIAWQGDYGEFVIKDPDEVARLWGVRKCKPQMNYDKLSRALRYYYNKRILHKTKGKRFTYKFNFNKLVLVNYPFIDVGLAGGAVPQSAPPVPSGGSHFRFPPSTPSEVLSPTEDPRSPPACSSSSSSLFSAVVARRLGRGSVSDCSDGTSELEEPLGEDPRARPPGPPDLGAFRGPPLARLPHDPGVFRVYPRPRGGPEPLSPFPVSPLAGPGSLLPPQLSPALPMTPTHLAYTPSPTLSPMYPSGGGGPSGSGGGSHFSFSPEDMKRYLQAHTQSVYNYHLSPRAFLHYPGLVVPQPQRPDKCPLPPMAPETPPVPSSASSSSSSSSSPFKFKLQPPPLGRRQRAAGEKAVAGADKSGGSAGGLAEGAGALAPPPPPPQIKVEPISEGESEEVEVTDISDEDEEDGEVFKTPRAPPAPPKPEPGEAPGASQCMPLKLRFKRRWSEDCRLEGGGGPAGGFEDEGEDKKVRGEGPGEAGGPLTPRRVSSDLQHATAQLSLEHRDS
The following applies: protein: recombinant; tags: N-terminal GST; dsDNA, one strand shown. Summed up:
as §1

A further experiment deals with T7, ETV3L (Homo sapiens, UniProt Q6ZN32 1-361).
T7 sequence: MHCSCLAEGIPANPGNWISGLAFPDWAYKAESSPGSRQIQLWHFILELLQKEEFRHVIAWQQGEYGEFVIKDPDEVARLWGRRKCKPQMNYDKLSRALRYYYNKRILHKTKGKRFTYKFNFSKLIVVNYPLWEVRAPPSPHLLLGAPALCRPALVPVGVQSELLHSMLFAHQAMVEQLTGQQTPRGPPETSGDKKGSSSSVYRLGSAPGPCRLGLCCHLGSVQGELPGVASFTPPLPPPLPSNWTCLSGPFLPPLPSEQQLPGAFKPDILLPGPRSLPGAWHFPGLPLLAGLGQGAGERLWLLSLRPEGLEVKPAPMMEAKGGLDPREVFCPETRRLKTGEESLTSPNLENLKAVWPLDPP
Particulars: protein: recombinant; tags: N-terminal GST; dsDNA, one strand shown. In outline: as §1

In the next experiment the target is T8, ETS2 (Homo sapiens, UniProt P15036 1-469).
T8 sequence: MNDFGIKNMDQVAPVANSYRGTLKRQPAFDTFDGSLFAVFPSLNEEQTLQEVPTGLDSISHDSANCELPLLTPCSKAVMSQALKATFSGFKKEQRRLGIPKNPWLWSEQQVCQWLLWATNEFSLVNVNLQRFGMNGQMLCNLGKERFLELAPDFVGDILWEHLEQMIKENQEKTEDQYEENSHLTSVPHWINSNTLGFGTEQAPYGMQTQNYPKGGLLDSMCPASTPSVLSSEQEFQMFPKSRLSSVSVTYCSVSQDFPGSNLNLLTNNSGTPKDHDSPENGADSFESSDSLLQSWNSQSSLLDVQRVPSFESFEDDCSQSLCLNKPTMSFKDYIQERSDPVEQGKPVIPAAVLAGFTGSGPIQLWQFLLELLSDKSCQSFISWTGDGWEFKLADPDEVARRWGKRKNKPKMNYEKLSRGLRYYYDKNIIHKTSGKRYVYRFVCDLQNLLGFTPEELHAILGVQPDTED
Particulars: protein: recombinant; tags: N-terminal GST; dsDNA, one strand shown. Summed up:
as §1

The next experiment concerns the target T9, SPDEF (Homo sapiens, UniProt O95238 1-335).
T9 sequence: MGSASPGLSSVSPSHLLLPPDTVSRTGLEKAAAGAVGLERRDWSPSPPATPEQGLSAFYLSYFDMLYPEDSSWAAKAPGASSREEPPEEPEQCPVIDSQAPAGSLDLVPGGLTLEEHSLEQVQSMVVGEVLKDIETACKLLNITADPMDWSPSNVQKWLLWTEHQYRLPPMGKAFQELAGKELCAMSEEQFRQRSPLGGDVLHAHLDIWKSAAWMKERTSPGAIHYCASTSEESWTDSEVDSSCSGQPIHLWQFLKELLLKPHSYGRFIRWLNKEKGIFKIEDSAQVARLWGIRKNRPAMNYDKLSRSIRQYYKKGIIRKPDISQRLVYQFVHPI
Particulars: protein: recombinant; tags: N-terminal GST; dsDNA, one strand shown. Summed up:
as §1

The target of the next experiment is T10, ETV7 (Homo sapiens, UniProt Q9Y603 1-341).
T10 sequence: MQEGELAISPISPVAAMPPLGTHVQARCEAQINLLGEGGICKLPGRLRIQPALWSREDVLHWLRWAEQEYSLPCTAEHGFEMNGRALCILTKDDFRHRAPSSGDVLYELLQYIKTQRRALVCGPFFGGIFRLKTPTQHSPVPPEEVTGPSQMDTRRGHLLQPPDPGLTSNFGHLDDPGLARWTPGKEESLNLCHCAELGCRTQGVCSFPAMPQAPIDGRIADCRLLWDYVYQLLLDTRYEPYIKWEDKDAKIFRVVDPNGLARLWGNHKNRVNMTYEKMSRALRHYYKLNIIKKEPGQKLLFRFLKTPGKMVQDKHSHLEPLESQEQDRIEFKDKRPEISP
The following applies: protein: recombinant; tags: N-terminal GST; dsDNA, one strand shown. In outline:
as §1

The next experiment has as its target T11, ELF5 (Homo sapiens, UniProt Q9UKW6-2 1-255).
T11 sequence: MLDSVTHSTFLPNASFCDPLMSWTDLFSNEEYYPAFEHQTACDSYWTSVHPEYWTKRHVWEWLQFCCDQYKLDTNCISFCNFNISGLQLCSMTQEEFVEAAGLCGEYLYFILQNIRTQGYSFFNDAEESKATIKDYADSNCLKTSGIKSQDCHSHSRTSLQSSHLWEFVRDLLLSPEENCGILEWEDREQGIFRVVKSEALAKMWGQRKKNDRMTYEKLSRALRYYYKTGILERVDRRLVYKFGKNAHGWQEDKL
The following applies: protein: recombinant; tags: N-terminal GST; dsDNA, one strand shown. Summed up:
as §1

In the next experiment the target is T12, ETV3 (Homo sapiens, UniProt P41162-2 1-143).
T12 sequence: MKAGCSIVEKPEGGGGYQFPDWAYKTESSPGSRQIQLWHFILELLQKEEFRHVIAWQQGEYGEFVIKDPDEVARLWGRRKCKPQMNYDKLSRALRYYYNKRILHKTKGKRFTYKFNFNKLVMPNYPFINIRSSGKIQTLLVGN
Particulars: protein: recombinant; tags: N-terminal GST; dsDNA, one strand shown. In outline:
as §1

The target in another experiment is ETV6 (Homo sapiens, UniProt P41212 1-452). The following applies: protein: recombinant; tags: N-terminal GST; dsDNA, one strand shown. Summed up: as §1
Chain of ETV6 (P41212 whole entry): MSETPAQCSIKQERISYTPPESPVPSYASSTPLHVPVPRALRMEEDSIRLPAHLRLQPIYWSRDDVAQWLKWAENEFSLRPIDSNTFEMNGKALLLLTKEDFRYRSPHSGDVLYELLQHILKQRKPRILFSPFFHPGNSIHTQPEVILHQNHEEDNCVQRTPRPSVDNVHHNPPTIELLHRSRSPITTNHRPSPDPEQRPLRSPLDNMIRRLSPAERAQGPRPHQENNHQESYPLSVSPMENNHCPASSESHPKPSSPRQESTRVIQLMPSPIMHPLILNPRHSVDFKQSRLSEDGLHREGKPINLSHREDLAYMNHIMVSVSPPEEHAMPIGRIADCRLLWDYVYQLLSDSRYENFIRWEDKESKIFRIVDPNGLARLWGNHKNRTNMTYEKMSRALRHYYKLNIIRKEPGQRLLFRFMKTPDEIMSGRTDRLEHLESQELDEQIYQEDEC

Chain of HSF1 (Q00613 whole entry): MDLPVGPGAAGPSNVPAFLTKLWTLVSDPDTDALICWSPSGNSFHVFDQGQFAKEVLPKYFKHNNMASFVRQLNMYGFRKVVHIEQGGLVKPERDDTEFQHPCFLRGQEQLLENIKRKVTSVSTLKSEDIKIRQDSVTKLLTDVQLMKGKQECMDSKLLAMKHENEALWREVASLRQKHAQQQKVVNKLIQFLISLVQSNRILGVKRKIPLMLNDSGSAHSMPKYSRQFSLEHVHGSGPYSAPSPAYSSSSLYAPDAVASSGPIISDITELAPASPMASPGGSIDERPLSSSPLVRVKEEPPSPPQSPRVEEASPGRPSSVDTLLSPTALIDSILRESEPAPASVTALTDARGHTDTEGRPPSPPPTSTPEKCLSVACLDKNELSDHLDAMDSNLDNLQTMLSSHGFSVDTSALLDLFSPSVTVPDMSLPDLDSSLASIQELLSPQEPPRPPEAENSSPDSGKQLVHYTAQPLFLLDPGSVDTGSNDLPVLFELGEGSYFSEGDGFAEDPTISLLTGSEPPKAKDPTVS
Chain of ELF4 (Q99607 whole entry): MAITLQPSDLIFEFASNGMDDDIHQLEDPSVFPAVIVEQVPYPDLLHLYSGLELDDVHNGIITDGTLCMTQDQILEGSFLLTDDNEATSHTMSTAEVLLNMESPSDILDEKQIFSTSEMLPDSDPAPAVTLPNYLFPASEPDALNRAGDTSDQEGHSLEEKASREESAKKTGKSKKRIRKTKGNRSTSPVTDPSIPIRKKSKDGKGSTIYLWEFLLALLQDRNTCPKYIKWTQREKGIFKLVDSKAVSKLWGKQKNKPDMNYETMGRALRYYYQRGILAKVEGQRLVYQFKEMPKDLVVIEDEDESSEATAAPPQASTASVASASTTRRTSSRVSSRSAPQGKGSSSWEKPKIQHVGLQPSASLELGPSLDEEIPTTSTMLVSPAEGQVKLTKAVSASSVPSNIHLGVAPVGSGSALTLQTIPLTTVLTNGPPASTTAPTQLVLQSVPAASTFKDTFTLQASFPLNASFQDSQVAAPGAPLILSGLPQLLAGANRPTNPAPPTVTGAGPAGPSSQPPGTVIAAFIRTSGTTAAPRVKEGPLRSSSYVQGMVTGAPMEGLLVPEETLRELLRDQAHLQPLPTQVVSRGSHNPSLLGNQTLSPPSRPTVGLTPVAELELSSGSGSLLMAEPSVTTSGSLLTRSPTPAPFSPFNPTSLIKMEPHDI
Chain of ETV1 (P50549 whole entry): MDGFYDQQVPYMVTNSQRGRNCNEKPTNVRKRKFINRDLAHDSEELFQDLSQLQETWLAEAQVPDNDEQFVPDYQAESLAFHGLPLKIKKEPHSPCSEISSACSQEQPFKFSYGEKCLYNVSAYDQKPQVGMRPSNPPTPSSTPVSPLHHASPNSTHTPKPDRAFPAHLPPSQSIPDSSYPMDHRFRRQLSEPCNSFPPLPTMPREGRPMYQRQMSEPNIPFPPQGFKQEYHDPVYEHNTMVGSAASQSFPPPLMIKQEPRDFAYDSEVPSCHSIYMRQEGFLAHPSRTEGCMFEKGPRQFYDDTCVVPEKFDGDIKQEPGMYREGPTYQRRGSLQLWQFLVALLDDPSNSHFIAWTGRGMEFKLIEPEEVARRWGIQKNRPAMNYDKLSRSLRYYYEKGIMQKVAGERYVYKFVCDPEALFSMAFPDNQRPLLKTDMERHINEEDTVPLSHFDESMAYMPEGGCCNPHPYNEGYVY
Chain of CRX (O43186 whole entry): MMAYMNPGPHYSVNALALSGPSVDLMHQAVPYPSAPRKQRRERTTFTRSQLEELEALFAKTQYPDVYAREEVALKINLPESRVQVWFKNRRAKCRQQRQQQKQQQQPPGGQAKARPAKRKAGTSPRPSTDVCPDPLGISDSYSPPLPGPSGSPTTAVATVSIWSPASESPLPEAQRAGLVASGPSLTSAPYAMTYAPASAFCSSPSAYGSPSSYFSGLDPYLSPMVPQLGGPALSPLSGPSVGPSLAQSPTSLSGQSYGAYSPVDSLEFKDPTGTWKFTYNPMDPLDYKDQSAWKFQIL
Chain of ETV5 (P41161 whole entry): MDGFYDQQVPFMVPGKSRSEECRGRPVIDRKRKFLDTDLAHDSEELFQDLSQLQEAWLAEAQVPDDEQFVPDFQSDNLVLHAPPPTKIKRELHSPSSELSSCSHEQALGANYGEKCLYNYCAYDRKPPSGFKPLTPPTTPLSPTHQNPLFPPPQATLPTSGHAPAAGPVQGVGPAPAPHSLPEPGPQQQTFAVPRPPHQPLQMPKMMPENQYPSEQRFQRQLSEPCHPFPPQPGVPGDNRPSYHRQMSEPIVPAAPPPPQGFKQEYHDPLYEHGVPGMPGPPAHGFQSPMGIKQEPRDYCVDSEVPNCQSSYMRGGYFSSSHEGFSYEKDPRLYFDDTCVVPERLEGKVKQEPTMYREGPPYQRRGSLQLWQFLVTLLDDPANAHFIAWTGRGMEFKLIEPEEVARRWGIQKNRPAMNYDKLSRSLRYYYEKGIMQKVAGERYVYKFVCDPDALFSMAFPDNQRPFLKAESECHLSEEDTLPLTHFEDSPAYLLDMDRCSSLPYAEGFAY

Take TCAACC: the binding signal with FEV was 1.19 fold enrichment (6-mer frequency, TF over GST control); in the experiment with ETV5, 1.22 fold enrichment (6-mer frequency, TF over GST control); in the experiment with HSF1, 1.03 fold enrichment (6-mer frequency, TF over GST control); with SPIC, 1.07 fold enrichment (6-mer frequency, TF over GST control); with ELF4, 1.19 fold enrichment (6-mer frequency, TF over GST control); in the experiment with ELK4, 1.16 fold enrichment (6-mer frequency, TF over GST control). Further, the binding signal with ETV2 is 1.3 fold enrichment (6-mer frequency, TF over GST control); in the experiment with ELF3, 1.16 fold enrichment (6-mer frequency, TF over GST control); with CRX, 1.09 fold enrichment (6-mer frequency, TF over GST control); with ETV1 it was 1.23 fold enrichment (6-mer frequency, TF over GST control); with ERF, 1.3 fold enrichment (6-mer frequency, TF over GST control); with ETV3L it was 1.24 fold enrichment (6-mer frequency, TF over GST control). In addition, the binding signal with ETS2 was 1.22 fold enrichment (6-mer frequency, TF over GST control); with SPDEF it was 1.2 fold enrichment (6-mer frequency, TF over GST control); with ETV7, 1.07 fold enrichment (6-mer frequency, TF over GST control); with ELF5, 1.07 fold enrichment (6-mer frequency, TF over GST control); with ETV3, 1.16 fold enrichment (6-mer frequency, TF over GST control); with ETV6 it was 1.22 fold enrichment (6-mer frequency, TF over GST control).
